The test system of test [1] is E18 rat cortical neuron-glia co-culture. In words: fiber score / MBP score (myelination specific beyond OL differentiation) (ratio); higher = more myelination-specific MBP alignment. The settings on record: treatment time: 8 days (DIV5-DIV13). Summed up:
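Library compounds were applied at 1 or 5 µM in myelination medium, DIV5 to DIV13, to primary E18 rat cortical co-cultures grown at 20,000 cells/well in 96-well plates. After 4 % paraformaldehyde fixation and MBP/Olig2/DAPI immunostaining, four 10X fields per well in duplicate wells were scored. Each value is continuous MBP fiber length per Olig2+ nucleus divided by thresholded MBP area × intensity per Olig2+ nucleus.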

Test [2] shares this test system. In words: myelination (MBP fiber length per Olig2+ nucleus), % of 1 µM DAPT response (DMSO = 0) (% of DAPT); higher = more myelination, active = 50 or more. The settings on record: treatment time: 8 days (DIV5-DIV13). Summed up:
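Library compounds at 1 or 5 µM in myelination medium were applied from DIV5 to DIV13 to papain-dissociated E18 rat cortical co-cultures seeded at 20,000 cells/well on poly-d-lysine/laminin 96-well plates. Fixed cells (4 % paraformaldehyde) were immunostained for MBP and Olig2 with DAPI, and four 10X fields were analysed in each duplicate well. Continuous straight MBP fiber length per Olig2+ nucleus was set to 0 for 0.1 % DMSO and to 100 for a 1 µM positive control.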

± gives the standard deviation of the averaged measurements.

Data on 23 compounds can be found in the supplement of paper PMC4840960.

As to `CN1CCCC(n2nc(Cc3ccc(Cl)cc3)c3ccccc3c2=O)CC1` (configuration not stated) [Azelastine], the figures for the “fiber score / MBP score” value in test [1] (1 µM) and in test [1] (5 µM) were 0.861 and 0.855, respectively. Further, the myelination was -2.34 (inactive) in test [2] (1 µM) and -2.84 (inactive) in test [2] (5 µM).
The corresponding values for `CC(C)C[C@H](NC(=O)[C@@H](COC(C)(C)C)NC(=O)[C@H](Cc1ccc(O)cc1)NC(=O)[C@H](CO)NC(=O)[C@H](Cc1c[nH]c2ccccc12)NC(=O)[C@H](Cc1cnc[nH]1)NC(=O)[C@@H]1CCC(=O)N1)C(=O)N[C@@H](CCCNC(=N)N)C(=O)N1CCC[C@H]1C(=O)NNC(N)=O` [Goserelin] are 0.788, 0.867, -8.02 (inactive) and -4.2 (inactive).
As to `Cc1nccn1CC1CCc2c(c3ccccc3n2C)C1=O` (configuration not stated) [Ondansetron], the “fiber score / MBP score” value was determined as 0.73 ± 0.022 in test [1] (1 µM) and 0.404 ± 0.053 in test [1] (5 µM). Moreover, the values for the myelination in test [2] (1 µM) and in test [2] (5 µM) were -25.6 (inactive) and -35.8 (inactive), respectively.
For `C#C[C@]1(O)CC[C@H]2[C@@H]3CCC4=CC(=O)CC[C@@H]4[C@H]3CC[C@@]21CC` [Levonorgestrel], the “fiber score / MBP score” value in test [1] (1 µM) worked out at 0.998; in test [1] (5 µM), 1.12. Also, the myelination in test [2] (1 µM) was -13.4 (inactive); in test [2] (5 µM), 0.485 (inactive).
As to `O=C(O)Cc1ccccc1Nc1c(Cl)cccc1Cl` [Diclofenac], the “fiber score / MBP score” value in test [1] (1 µM) worked out at 0.824; in test [1] (5 µM), 0.883. Also, the myelination was -25.4 (inactive) in test [2] (1 µM) and -15.6 (inactive) in test [2] (5 µM).
As for `CCCCCCNC(=O)n1cc(F)c(=O)[nH]c1=O` [Carmofur], the “fiber score / MBP score” value in test [1] (1 µM) stood at 0.54; in test [1] (5 µM) it was 0.729. Moreover, the myelination in test [2] (1 µM) was -30.6 (inactive); in test [2] (5 µM) it was -14.4 (inactive).
Regarding `C[C@]12CCC(=O)C=C1CC[C@@H]1[C@@H]2[C@@H](O)C[C@@]2(C)[C@H]1CC[C@]2(O)C(=O)COC(=O)CCC(=O)O` [Cortisol succinate], the entries for the “fiber score / MBP score” value in test [1] (1 µM) and in test [1] (5 µM) were 0.943 and 1.41, respectively. For the same compound, the myelination was 0.996 (inactive) in test [2] (1 µM) and 17.9 (inactive) in test [2] (5 µM).
The corresponding values for `Cn1c(=O)c2nc[nH]c2n(C)c1=O` [Theophylline] are 0.93, 0.671, -7.88 (inactive) and -20.2 (inactive).
For `CN(C)C(=O)C(CCN1CCC(O)(c2ccc(Cl)cc2)CC1)(c1ccccc1)c1ccccc1` [Loperamide], the “fiber score / MBP score” value in test [1] (1 µM) is 0.58; in test [1] (5 µM), 0.368. For the same compound, the values for the myelination in test [2] (1 µM) and in test [2] (5 µM) were -10.1 (inactive) and -21 (inactive), respectively.
As to `NS(=O)(=O)c1cc2c(cc1Cl)NCNS2(=O)=O` [Hydrochlorothiazide], the figures for the “fiber score / MBP score” value in test [1] (1 µM) and in test [1] (5 µM) were 0.749 and 0.819, respectively. Moreover, the myelination is -8.91 (inactive) in test [2] (1 µM) and -12.5 (inactive) in test [2] (5 µM).
Regarding `CN1CCN(CC/C=C2/c3ccccc3Sc3ccc(S(=O)(=O)N(C)C)cc32)CC1` [Thiothixene], the “fiber score / MBP score” value in test [1] (1 µM) is 0.826; in test [1] (5 µM), 1.29. Moreover, the myelination in test [2] (1 µM) was -6.05 (inactive); in test [2] (5 µM), 42.5 (inactive).
The corresponding values for `COc1ccc([C@@H]2Sc3ccccc3N(CCN(C)C)C(=O)[C@@H]2OC(C)=O)cc1` [Diltiazem] are 0.782, 0.558, -10.1 (inactive) and -20.8 (inactive).
The corresponding values for `C/C=C1\[C@H]2C=C(C)C[C@]1(N)c1ccc(=O)[nH]c1C2` [Huperzine A] are 1.07, 0.872, 8.16 (inactive) and -5.77 (inactive).
The corresponding values for `CC(C)NCC(O)COc1ccc(CCOCC2CC2)cc1` (configuration not stated) [Betaxolol] are 0.636, 0.615, -12.6 (inactive) and -10.5 (inactive).
For the compound `Nc1ccn([C@H]2CC[C@@H](CO)O2)c(=O)n1` [Zalcitabine], the “fiber score / MBP score” value in test [1] (1 µM) came out at 0.888; in test [1] (5 µM), 0.902. Also, the myelination in test [2] (1 µM) is 3.9 (inactive); in test [2] (5 µM), -7.3 (inactive).
In the case of `CCC1(c2ccccc2)C(=O)NCNC1=O` [Primidone], the “fiber score / MBP score” value is 0.952 in test [1] (1 µM) and 1.03 in test [1] (5 µM). The myelination in test [2] (1 µM) is 3.26 (inactive); in test [2] (5 µM), -3.74 (inactive).
On to `CC(C)/N=c1\cc2n(-c3ccc(Cl)cc3)c3ccccc3nc-2cc1Nc1ccc(Cl)cc1` [Clofazimine], for which the figures for the “fiber score / MBP score” value in test [1] (1 µM) and in test [1] (5 µM) were 0.742 and 0.962, respectively. In addition, the values for the myelination in test [2] (1 µM) and in test [2] (5 µM) were -9.19 (inactive) and -8.06 (inactive), respectively.
Consider `CN1CCN(C2=Nc3ccccc3Oc3ccc(Cl)cc32)CC1` [Loxapine], for which the entries for the “fiber score / MBP score” value in test [1] (1 µM) and in test [1] (5 µM) were 0.561 and 0.903, respectively. Moreover, the myelination in test [2] (1 µM) was -14.9 (inactive); in test [2] (5 µM) it was 4.82 (inactive).
Turning to `COc1nc(C)nc(Cl)c1NC1=NCCN1` [Moxonidine], the “fiber score / MBP score” value in test [1] (1 µM) was 0.758; in test [1] (5 µM), 0.82. Besides, the values for the myelination in test [2] (1 µM) and in test [2] (5 µM) were -10.8 (inactive) and -21.6 (inactive), respectively.
The corresponding values for `CCCc1c(OCCCCc2nnn[nH]2)ccc(C(C)=O)c1O` are 0.683, 1, -11.5 (inactive) and 1.2 (inactive).
The corresponding values for `O=C(O)/C=C/c1ccc(Cn2ccnc2)cc1` [Ozagrel] are 0.768, 1.11, -6.75 (inactive) and -0.768 (inactive).
The corresponding values for `Cc1cn([C@H]2C=C[C@@H](CO)O2)c(=O)[nH]c1=O` [Stavudine] are 0.646 ± 0.15, 0.637 ± 0.27, -12.8 (inactive) and -8.63 (inactive).
In the case of `CN(C)CCOC(c1ccc(Cl)cc1)c1ccccn1` (configuration not stated) [Carbinoxamine], the “fiber score / MBP score” value in test [1] (1 µM) stood at 1.21; in test [1] (5 µM), 1.23. In addition, the myelination in test [2] (1 µM) was 3.25 (inactive); in test [2] (5 µM), 8.5 (inactive).
